Measured values taken from PubChem BioAssay (EPA / NIEHS).
Inconclusive results are not listed. The source made the active and inactive calls. How the source made its calls, unless noted: active means hit-call score of the fitted dose curve at least 0.9, where 1 is the maximum; inactive means score below 0.9.

Legend:
[1] = ATG_CRE_CIS: Attagene CIS-FACTORIAL HepG2 Assay for human cAMP Responsive Element (CRE) binding protein 3 (AID 2282926); details: HepG2 CRE cis-reporter, Attagene multiplexed mRNA; actives raise or lower the signal
Method in brief: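 Endogenous transcription factor activity read via CRE-regulated reporter transcripts in transfected HepG2 cells. After 24 h exposure, RNA was reverse-transcribed, amplified, fluorescently labelled and sized by capillary electrophoresis; gain or loss fitted against DMSO.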

[2] = biological target: Aryl hydrocarbon receptor (Homo sapiens) (UniProt P35869); experiment: ATG_Ahr_CIS: Attagene CIS-FACTORIAL HepG2 Assay for human Aryl Hydrocarbon Receptor (Ahr) (AID 2282930); details: HepG2 AhR cis-factorial reporter transcription; actives raise or lower the signal
Chain of Aryl hydrocarbon receptor (Homo sapiens) (P35869 whole entry, looked up): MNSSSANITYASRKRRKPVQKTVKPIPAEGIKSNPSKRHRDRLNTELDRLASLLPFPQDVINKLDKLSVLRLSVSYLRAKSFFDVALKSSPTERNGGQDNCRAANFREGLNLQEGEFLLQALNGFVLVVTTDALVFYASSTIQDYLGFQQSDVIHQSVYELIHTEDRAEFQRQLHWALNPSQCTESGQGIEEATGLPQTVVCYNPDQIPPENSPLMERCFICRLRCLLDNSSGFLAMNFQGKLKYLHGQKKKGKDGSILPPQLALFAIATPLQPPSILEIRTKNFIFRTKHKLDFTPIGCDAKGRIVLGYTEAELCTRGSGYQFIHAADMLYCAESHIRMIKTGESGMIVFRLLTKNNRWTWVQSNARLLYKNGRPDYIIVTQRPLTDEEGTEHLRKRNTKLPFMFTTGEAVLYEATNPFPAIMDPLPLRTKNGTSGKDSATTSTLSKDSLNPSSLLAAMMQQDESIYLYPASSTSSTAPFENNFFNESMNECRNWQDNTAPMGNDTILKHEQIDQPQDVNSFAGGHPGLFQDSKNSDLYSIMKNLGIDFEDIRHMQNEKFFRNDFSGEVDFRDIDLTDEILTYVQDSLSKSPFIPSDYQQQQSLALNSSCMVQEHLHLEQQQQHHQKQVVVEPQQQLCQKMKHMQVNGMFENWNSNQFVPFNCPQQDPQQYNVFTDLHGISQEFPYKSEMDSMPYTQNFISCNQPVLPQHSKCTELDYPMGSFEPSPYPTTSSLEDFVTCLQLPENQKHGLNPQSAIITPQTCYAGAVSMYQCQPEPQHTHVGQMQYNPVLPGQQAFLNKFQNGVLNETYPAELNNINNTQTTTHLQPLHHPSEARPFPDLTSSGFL
Method in brief: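 Following 24 h of chemical dosing, transfected HepG2 liver cells with cis-driven reporter units were lysed for RNA; reporter mRNA was quantified via RT-PCR and capillary electrophoresis, and responses fitted bidirectionally from DMSO.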

[3] = biological target: Hepatocyte nuclear factor 3-beta (Homo sapiens) (UniProt Q9Y261); experiment: ATG_FoxA2_CIS: Attagene CIS-FACTORIAL HepG2 Assay for human Forkhead box A2 (FOXA2) (AID 2282942); details: HepG2 cis-reporter transcription factor activity, 24 h; actives raise or lower the signal
Chain of Hepatocyte nuclear factor 3-beta (Homo sapiens) (Q9Y261 whole entry, looked up): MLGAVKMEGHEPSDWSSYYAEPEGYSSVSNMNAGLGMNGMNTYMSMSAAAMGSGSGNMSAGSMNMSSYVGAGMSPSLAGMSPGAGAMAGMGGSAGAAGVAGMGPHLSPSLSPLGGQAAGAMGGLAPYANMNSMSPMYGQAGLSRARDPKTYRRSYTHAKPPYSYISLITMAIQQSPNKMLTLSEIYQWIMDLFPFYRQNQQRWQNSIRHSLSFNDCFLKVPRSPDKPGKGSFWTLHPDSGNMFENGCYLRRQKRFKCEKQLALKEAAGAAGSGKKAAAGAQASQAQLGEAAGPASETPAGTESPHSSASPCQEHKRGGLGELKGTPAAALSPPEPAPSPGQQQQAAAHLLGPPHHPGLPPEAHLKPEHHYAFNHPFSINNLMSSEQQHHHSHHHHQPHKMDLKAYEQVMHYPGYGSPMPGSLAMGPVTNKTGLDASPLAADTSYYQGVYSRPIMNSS
Method in brief: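 In transiently transfected human HepG2 cells, promoter-driven reporter mRNA levels after 24 h chemical exposure are determined via RT-PCR with capillary electrophoresis. DMSO serves as baseline for bidirectional fitting.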

[4] = biological target: Paired box protein Pax-6 (Homo sapiens) (UniProt P26367); experiment: ATG_Pax6_CIS: Attagene CIS-FACTORIAL HepG2 Assay for human Paired Box 6 (PAX6) (AID 2282956); details: HepG2 CIS-FACTORIAL PAX6 reporter transcription, RNA readout; actives raise or lower the signal
Chain of Paired box protein Pax-6 (Homo sapiens) (P26367 whole entry, looked up): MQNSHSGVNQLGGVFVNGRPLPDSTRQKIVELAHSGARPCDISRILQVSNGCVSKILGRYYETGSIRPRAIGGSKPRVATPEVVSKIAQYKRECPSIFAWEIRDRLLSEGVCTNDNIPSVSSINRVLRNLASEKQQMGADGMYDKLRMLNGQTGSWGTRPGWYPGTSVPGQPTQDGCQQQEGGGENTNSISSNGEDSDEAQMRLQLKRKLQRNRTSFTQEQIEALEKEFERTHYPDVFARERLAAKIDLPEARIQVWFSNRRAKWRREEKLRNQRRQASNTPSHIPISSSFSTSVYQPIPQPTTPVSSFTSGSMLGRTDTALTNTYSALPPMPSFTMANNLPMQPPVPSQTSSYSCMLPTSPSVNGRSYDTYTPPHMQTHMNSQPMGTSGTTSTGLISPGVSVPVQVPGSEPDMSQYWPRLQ
Method in brief: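 DMSO-referenced bidirectional fits of reporter mRNA fluorescence; HepG2 with transient cis-promoter MRTUs, 24 h post-dose, RT-PCR plus capillary electrophoresis detection.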

[5] = biological target: Transcription factor Sp1 (Homo sapiens) (UniProt P08047); experiment: ATG_Sp1_CIS: Attagene CIS-FACTORIAL HepG2 Assay for human Specificity Protein 1 (Sp1) (AID 2282961); details: HepG2 Sp1 cis-reporter transcription, actives raise or lower the signal
Chain of Transcription factor Sp1 (Homo sapiens) (P08047 whole entry, looked up): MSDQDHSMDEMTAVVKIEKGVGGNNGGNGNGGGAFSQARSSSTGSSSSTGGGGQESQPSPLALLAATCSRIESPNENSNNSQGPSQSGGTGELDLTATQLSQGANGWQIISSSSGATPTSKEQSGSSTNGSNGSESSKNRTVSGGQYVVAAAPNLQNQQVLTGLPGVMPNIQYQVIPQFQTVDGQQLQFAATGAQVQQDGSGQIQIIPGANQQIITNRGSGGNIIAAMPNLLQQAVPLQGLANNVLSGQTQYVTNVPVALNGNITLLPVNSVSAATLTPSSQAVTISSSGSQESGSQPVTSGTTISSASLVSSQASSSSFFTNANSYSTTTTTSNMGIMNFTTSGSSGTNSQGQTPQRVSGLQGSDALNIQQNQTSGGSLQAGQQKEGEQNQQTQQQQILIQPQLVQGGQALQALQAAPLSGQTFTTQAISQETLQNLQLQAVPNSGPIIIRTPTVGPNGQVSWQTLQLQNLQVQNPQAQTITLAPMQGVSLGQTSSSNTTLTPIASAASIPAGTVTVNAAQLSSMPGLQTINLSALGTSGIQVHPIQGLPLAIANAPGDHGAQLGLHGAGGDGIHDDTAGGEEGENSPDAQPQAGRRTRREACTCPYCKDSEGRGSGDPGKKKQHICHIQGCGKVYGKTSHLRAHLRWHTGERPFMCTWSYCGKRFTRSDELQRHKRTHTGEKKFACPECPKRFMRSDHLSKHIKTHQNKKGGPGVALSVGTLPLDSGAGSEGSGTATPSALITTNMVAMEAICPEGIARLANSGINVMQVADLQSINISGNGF
Method in brief: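 Sp1-driven reporter mRNA, read as capillary electrophoresis fluorescence after RT-PCR, in transiently transfected HepG2 cells dosed for 24 h; signal change in either direction relative to DMSO.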

[6] = ATG_SREBP_CIS: Attagene CIS-FACTORIAL HepG2 Assay for human Sterol Regulatory Element Binding (SREBP) (AID 2282962); details: HepG2 Attagene cis-factorial SREBP reporter, mRNA; actives raise or lower the signal
Method in brief: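 In this cis-format assay, HepG2 liver cells express reporters controlled by promoter elements responsive to native transcription factors. Exposure lasts 24 h; reporter mRNA fluorescence from capillary electrophoresis gives the signal, fitted bidirectionally against DMSO.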

[7] = biological target: Signal transducer and activator of transcription 3 (Homo sapiens) (UniProt P40763); experiment: ATG_STAT3_CIS: Attagene CIS-FACTORIAL HepG2 Assay for human Signal Transducer and Activator of Transcription 3 (STAT3) (AID 2282963); details: HepG2, Attagene cis-factorial STAT3 reporter transcription; actives raise or lower the signal
Chain of Signal transducer and activator of transcription 3 (Homo sapiens) (P40763 whole entry, looked up): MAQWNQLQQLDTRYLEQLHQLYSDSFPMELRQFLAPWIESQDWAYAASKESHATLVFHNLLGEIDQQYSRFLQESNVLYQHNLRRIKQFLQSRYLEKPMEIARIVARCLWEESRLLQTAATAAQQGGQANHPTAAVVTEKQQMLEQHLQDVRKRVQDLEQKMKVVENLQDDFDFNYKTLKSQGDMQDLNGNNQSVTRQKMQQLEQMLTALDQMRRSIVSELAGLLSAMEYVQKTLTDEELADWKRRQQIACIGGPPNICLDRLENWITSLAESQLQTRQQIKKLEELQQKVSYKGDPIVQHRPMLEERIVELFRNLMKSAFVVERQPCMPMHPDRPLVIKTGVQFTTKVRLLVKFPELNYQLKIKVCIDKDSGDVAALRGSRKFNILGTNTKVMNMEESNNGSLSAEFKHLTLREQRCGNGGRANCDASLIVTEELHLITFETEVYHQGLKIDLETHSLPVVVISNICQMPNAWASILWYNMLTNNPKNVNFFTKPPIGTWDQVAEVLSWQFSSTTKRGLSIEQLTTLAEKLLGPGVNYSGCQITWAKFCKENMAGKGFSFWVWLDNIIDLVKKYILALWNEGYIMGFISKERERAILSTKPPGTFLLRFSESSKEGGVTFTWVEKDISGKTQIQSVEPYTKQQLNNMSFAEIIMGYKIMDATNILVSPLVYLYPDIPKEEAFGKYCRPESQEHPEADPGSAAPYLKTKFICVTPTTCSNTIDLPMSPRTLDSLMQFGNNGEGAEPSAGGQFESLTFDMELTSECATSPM
Method in brief: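 HepG2, MRTU-transfected, 24 h dosing. RNA → RT → PCR → FAM label → HpaI → CE. Bidirectional fit vs DMSO.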

[8] = ATG_TA_CIS: Attagene CIS-FACTORIAL HepG2 Assay for human TA Basal Promoter (AID 2282964); details: HepG2 Attagene CIS-factorial TA basal promoter reporter; actives raise or lower the signal
Method in brief: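 Fluorescence from labelled RT-PCR reporter fragments, separated by capillary electrophoresis, gives the signal. Cells: HepG2 transiently carrying multiple reporter units, 24 h chemical dosing. Gain or loss relative to DMSO.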

[9] = ATG_TCF_b_cat_CIS: Attagene CIS-FACTORIAL HepG2 Assay for human T-Cell-Factor with beta-catenin (TCF/b-cat) (AID 2282965); details: HepG2 TCF/beta-catenin cis-reporter transcription, actives raise or lower the signal
Method in brief: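 In this cis-format system, transfected HepG2 cells report endogenous transcription factor activity. Readout after 24 h exposure is reporter transcript abundance from RT-PCR and capillary electrophoresis, analysed for gain or loss of signal versus DMSO.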

[10] = ATG_TAL_CIS: Attagene CIS-FACTORIAL HepG2 Assay for human TAL Basal Promoter (AID 2282966); details: HepG2 Attagene cis-factorial TAL promoter reporter; actives raise or lower the signal;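 further: background control endpoint measuring basal TAL promoter reporter mRNA not a specific factor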
Method in brief: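 Background-control endpoint: basal TAL promoter reporter transcripts in transiently transfected HepG2, measured 24 h after dosing. Read-out by RT-PCR with fluorescent primer extension and capillary electrophoresis; gain or loss of signal fitted relative to DMSO.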

[11] = ATG_TGFb_CIS: Attagene CIS-FACTORIAL HepG2 Assay for human Transforming Growth Factor (TGF) (AID 2282967); details: HepG2 Attagene CIS TGFb reporter, mRNA transcription; actives raise or lower the signal
Method in brief: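 Bidirectional fitting relative to DMSO gave the endpoint. Underlying data: reporter mRNA from HepG2 cells carrying transiently transfected cis-regulated reporter constructs, harvested 24 h after dosing and analyzed by RT-PCR and capillary electrophoresis.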

[12] = ATG_VDRE_CIS: Attagene CIS-FACTORIAL HepG2 Assay for human Vitamin D Receptor Element (VDRE) (AID 2282968); details: HepG2 VDRE cis-reporter transcription, actives raise or lower the signal
Method in brief: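 Steps: transfect HepG2 with multiple reporter transcription units; dose chemicals 24 h; isolate RNA; RT-PCR; label with 6-FAM primer extension; HpaI digest; capillary electrophoresis. Curves fitted both directions against DMSO.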

[13] = ATG_M_32_TRANS: Attagene TRANS-FACTORIAL HepG2 Assay for M32 Transcription Factor (Internal Marker) (AID 2282984; active means hit-call score of the fitted dose curve at least 0.9, where 1 is the maximum); details: HepG2 Attagene TRANS M32 internal marker reporter
Method in brief: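 After 24 h dosing of transfected HepG2 cells, total RNA was reverse-transcribed, reporter sequences PCR-amplified, 6-FAM labelled by primer extension and HpaI-digested before capillary electrophoresis. Signal increase over DMSO was fitted.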

[14] = biological target: Transcriptional activator Myb (Homo sapiens) (UniProt P10242); experiment: ATG_Myb_CIS: Attagene CIS-FACTORIAL HepG2 Assay for human Myeloblastosis (Myb) Proto-Oncogene Transcription Factor (AID 2282986); details: HepG2 Attagene CIS-FACTORIAL Myb reporter transcription; actives raise or lower the signal
Method in brief: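 Fluorescence signals from capillary electrophoresis of RT-PCR-amplified reporter cDNA give the read-out. Cells: HepG2 transfected with multiple cis-regulated reporter units. Exposure lasts 24 hours; DMSO defines baseline for gain or loss of signal.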

[15] = biological target: Nuclear respiratory factor 1 (Homo sapiens) (UniProt Q16656); experiment: ATG_NRF1_CIS: Attagene CIS-FACTORIAL HepG2 Assay for human Nuclear Respiratory Factor 1 (NRF1) Orphan Gene (AID 2282987); details: HepG2 NRF1 cis-element reporter, Attagene multiplex; actives raise or lower the signal
Chain of Nuclear respiratory factor 1 (Homo sapiens) (Q16656 whole entry, looked up): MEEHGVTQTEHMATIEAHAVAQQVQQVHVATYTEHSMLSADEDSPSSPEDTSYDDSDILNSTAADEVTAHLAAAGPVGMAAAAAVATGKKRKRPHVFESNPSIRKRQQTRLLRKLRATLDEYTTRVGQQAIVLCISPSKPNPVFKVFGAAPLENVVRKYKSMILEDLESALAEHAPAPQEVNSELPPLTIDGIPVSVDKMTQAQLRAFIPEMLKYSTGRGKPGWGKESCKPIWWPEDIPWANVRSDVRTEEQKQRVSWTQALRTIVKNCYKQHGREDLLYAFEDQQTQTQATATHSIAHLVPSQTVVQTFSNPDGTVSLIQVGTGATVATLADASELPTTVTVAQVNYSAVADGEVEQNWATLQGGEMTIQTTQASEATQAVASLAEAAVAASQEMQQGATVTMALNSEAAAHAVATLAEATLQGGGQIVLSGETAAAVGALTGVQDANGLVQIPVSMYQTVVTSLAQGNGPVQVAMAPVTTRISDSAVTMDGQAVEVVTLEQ
Method in brief: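 Transcriptional reporter readout, one component of a 52-endpoint multiplexed HepG2 panel. Exposure 24 h; mRNA detected via RT-PCR and fluorescent capillary electrophoresis; fitting in both directions against DMSO.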

[16] = ATG_NFI_CIS: Attagene CIS-FACTORIAL HepG2 Assay for human Nuclear Factor I (NFI) (AID 2282989); details: HepG2 cis-regulatory reporter, NFI response element transcription; actives raise or lower the signal
Method in brief: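 Cells: human liver HepG2, transiently transfected with promoter-regulated reporter transcription units. Exposure 24 h. Detection: fluorescent RT-PCR products separated by capillary electrophoresis, normalised to DMSO negative control.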

[17] = ATG_Oct_MLP_CIS: Attagene CIS-FACTORIAL HepG2 Assay for human Octamer-Binding Transcription Factor (Oct) (AID 2282993); details: HepG2 Attagene cis-factorial Oct reporter, mRNA; actives raise or lower the signal
Method in brief: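 HepG2, transient MRTU transfection, cis promoter elements; 24 h dosing; RT-PCR/CE fluorescence read-out of reporter mRNA; fit both directions vs DMSO.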

[18] = biological target: Myc proto-oncogene protein (Homo sapiens) (UniProt P01106); experiment: ATG_Myc_CIS: Attagene CIS-FACTORIAL HepG2 Assay for human Myelocytomatosis (Myc) Proto-Oncogene Transcription Factor (AID 2282990); details: HepG2, Attagene cis-reporter transcription factor activity; actives raise or lower the signal
Chain of Myc proto-oncogene protein (Homo sapiens) (P01106 whole entry, looked up): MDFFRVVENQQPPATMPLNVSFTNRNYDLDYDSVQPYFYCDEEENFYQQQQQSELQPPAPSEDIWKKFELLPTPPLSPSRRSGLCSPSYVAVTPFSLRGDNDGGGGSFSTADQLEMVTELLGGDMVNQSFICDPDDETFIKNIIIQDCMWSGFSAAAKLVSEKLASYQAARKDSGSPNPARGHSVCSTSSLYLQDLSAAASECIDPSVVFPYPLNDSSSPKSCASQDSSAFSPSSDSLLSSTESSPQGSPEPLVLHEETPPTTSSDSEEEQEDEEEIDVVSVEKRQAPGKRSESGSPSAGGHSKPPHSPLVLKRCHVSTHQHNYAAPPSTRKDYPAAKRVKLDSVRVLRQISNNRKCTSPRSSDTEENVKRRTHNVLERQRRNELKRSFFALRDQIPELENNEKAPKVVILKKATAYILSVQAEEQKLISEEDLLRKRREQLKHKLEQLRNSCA
Method in brief: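 DMSO-normalised, bidirectionally fitted reporter mRNA signal. HepG2 cells transfected with cis reporter constructs, treated 24 h; transcripts detected by RT-PCR, 6-FAM primer extension and CE.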

[19] = ATG_NF_kB_CIS: Attagene CIS-FACTORIAL HepG2 Assay for human Nuclear Factor Kappa B (NF-kB) (AID 2282991); details: HepG2 Attagene cis-factorial NF-kB reporter mRNA; actives raise or lower the signal
Method in brief: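 HepG2, transient multi-reporter transfection, cis promoter elements (endogenous TFs). 24 h exposure. Total RNA → RT → PCR → 6-FAM label → HpaI → CE. Gain/loss vs DMSO.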

[20] = biological target: X-box-binding protein 1 (Homo sapiens) (UniProt P17861); experiment: ATG_Xbp1_CIS: Attagene CIS-FACTORIAL HepG2 Assay for human X-box Binding Protein 1 (XBP1) (AID 2282972); details: HepG2 XBP1 cis-element reporter, Attagene multiplex; actives raise or lower the signal
Chain of X-box-binding protein 1 (Homo sapiens) (P17861 whole entry, looked up): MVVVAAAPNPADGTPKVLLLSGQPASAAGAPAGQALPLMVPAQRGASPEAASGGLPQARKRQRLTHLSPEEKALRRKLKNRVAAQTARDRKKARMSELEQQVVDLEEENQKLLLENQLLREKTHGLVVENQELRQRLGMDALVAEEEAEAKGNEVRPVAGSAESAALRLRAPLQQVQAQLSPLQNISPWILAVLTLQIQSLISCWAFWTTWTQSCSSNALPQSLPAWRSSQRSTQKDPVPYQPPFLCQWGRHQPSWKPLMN
Method in brief: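 Changes in reporter transcript abundance, read by RT-PCR and capillary electrophoresis, reflect endogenous transcription factor activity. Transfected HepG2 cells received compound for 24 hours; DMSO defined baseline for bidirectional analysis.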

Measured: AC50

O=S(=O)(c1ccccc1)c1ccccc1
active: [12] 31.4 µM
not listed: [18] | [19] | [20]
inactive: all other assays above

Nc1ccccc1C(=O)OCCc1ccccc1
active: [2] 10 µM | [3] 14.6 µM | [10] 33.4 µM | [12] 22.3 µM
not listed: [20]
inactive: all other assays above

CC[N+](=O)[O-]
not listed: [13] | [20]
inactive: all other assays above

S=c1[nH]c2ccccc2[nH]1
not listed: [3] | [4] | [12] | [13] | [19]
inactive: all other assays above

CCOP(=O)(OCC)Oc1ccc([N+](=O)[O-])cc1
not listed: [7]
inactive: all other assays above

[CH3][Sn]([Cl])([Cl])[Cl]
not listed: [13] | [19]
inactive: all other assays above

Nc1ccc([N+](=O)[O-])cc1N
active: [2] 24.7 µM
not listed: [7] | [19]
inactive: all other assays above

O=C(NC(=O)c1c(F)cccc1F)Nc1ccc(Oc2ccc(C(F)(F)F)cc2Cl)cc1F
active: [2] 8.23 µM
not listed: [7] | [13]
inactive: all other assays above

COC(C)(C)CCC[C@H](C)C/C=C/C(C)=C/C(=O)OC(C)C
active: [4] 100 µM | [14] 165 µM
not listed: [12]
inactive: all other assays above

ClCC(Cl)Cl
not listed: [13] | [18] | [20]
inactive: all other assays above

C=CCO
not listed: [12] | [18]
inactive: all other assays above

C[C@]12CC[C@H](O)C[C@H]1CC[C@@H]1[C@@H]2C[C@@H](O)[C@]2(C)[C@@H](C3=CC(=O)OC3)CC[C@]12O
inactive: [2] | [3] | [7] | [8] | [9] | [11] | [13] | [18] | [19]
active: [1] 3.11 µM | [5] 1.28 µM | [6] 1.74 µM | [10] 60.9 µM | [12] 2.08 µM | [20] 3.98 µM | [14] 5.88 µM | [15] 5.24 µM | [16] 2.61 µM | [17] 2.08 µM

C=CC(=O)OCCCCOC(=O)C=C
active: [5] 26 µM | [6] 80.9 µM | [9] 60.4 µM | [12] 33.5 µM | [19] 35.3 µM | [17] 37.7 µM
not listed: [3] | [4] | [7] | [20]
inactive: all other assays above

CC1OC(C)OC(C)O1 (centres undefined)
not listed: [7] | [12]
inactive: all other assays above

N#CCNCC#N
not listed: [7] | [18] | [20]
inactive: all other assays above

C[C@]12CC[C@H]3[C@@H](CC[C@@]45O[C@@H]4C(O)=C(C#N)C[C@]35C)[C@@H]1CC[C@@H]2O
active: [9] 75 µM | [12] 33.9 µM | [20] 60 µM | [19] 18.6 µM | [17] 63.3 µM
not listed: [4] | [7]
inactive: all other assays above
